According to PubChem BioAssay (NCATS):
Records with an inconclusive call do not appear. Activity calls are given as the source filed them. Calls come from the whole dose curve; as a rule, active = well fitted cell-killing curve with a large enough effect; inconclusive = small, poorly fitted or top-dose-only effect, or effect the other way; inactive = no such curve, though single readings can be large or run the other way.

assay: Quantitative High-Throughput drug screen in 47 multiple myeloma cell lines against the NCATS MIPE library collection: KHM11_PLB cell viability assay (AID 1918962); settings: KHM11 myeloma cell viability, CellTiter-Glo ATP luminescence, 48 h; series mostly up to 45.8 µM; note: nearly all actives have a fitted effect of over 35% in size
Source text: PI: Beverly A. Mock Ph.D.
Laboratory of Cancer Biology and Genetics,
Center for Cancer Research, National Cancer Institute,
National Institute of Health, Bethesda, Maryland
Drug resistance and disease progression are common in multiple myeloma (MM) patients, underscoring the need for new therapeutic combinations. […] We hypothesized that effective combinations would reduce MYC expression and enhance p16 activity. […] These preclinical data identify potentially useful drug combinations for evaluation in drug-resistant MM and reveal potential mechanisms of combined drug sensitivity.
Described herein is the primary MIPE qHTS used to cherrypick compounds. Validated compounds were then further tested for potential synergistic activiy.
[1] Peat TJ, Gaikwad SM, Dubois W, Gyabaah-Kessie N, Zhang S, Gorjifard S, Phyo Z, Andres M, Hughitt VK, Simpson RM, Miller MA, Girvin AT, Taylor A, Williams D, D'Antonio N, Zhang Y, Rajagopalan A, Flietner E, Wilson K, Zhang X, Shinn P, Klumpp-Thomas C, McKnight C, Itkin Z, Chen L, Kazandijian D, Zhang J, Michalowski AM, Simmons JK, Keats J, Thomas CJ, Mock BA. Drug combinations identified by high-throughput screening promote cell cycle transition and upregulate Smad pathways in myeloma. Cancer Lett. 2023 Aug 1;568:216284. doi: 10.1016/j.canlet.2023.216284. Epub 2023 Jun 24. PMID: 37356470; PMCID: PMC10408729.
SEQUENCE No. (e.g., 1, 2, 3, etc.); […] (e.g., Cells, Incubation, Reagent, etc.); VALUE and DESCRIPTION.
1; Cells; 5 uL; white, solid bottom 1536-well Greiner assay plate.
2; Compounds; 23 nL; Kalypsis pin tool (Wako USA) equipped with a 1536-well pin head to transfer to the assay plates.
3; Incubation; 48 hours; 37C incubation.
4; Reagent;5uL; CellTiter Glo (Promega).
5; Detector; 425V; Luminescence; Viewlux PerkinElmer.
NOTES (numbers refer to Sequence numbers above)
1. The cell-based screening methods employed in this study were like those previously published. Briefly, the corresponding myeloma cell lines were screened in 1,536-well plates with 500 cells, 5-uL per well for inhibition of cell viability (assessed by measuring ATP levels with CellTiterGlo).
2. NCATS MIPE 4.0 library of approved and investigational drugs were added using the Kalypsis pin tool. Wells treated with DMSO only for 100% viability and media only wells for 0% viability were used as controls.
3. The assay plates were covered and incubated for 48 hours in a 37C, 5% CO2 incubator with controlled humidity.
4. After 48 hours, CellTilter-GloTM luminescent substrate mix (Promega) reagent was added to the assay plate and plates we incubated for 5 min at room temperature.
5. Signal was measured as median relative luminescence units on a ViewLux (PerkinElmer) multiplate reader.
[1] Heske CM, Davis MI, Baumgart JT, Wilson K, Gormally MV, Chen L, Zhang X, Ceribelli M, Duveau DY, Guha R, Ferrer M, Arnaldez FI, Ji J, Tran HL, Zhang Y, Mendoza A, Helman LJ, Thomas CJ. Matrix Screen Identifies Synergistic Combination of PARP Inhibitors and Nicotinamide Phosphoribosyltransferase (NAMPT) Inhibitors in Ewing Sarcoma. Clin Cancer Res. 2017 Dec 1;23(23):7301-7311. doi: 10.1158/1078-0432.CCR-17-1121. Epub 2017 Sep 12. PMID: 28899971; PMCID: PMC6636827.
Potency is the fitted concentration of half-maximal effect.

| Compound | Potency |
| --- | --- |
| O[C@@H](COc1cccc2ncccc12)CN1CCN(C2c3ccccc3[C@@H]3[C@H](c4ccccc42)C3(F)F)CC1 (stereo not given in full) | 16.6 µM (active) |
| Cc1csc(-c2nnc(Nc3ccc(Oc4ncccc4-c4ccnc(N)n4)cc3)c3ccccc23)c1 | 23.5 µM (active) |
| CCC(C)SSc1ncc[nH]1 (stereo not given) | 13.2 µM (active) |
| NCC1CCC(C(=O)O)CC1 (stereo not given) | 4.18 µM (active) |
| O=C(c1ccc(F)c(F)c1Nc1ccc(I)cc1F)N1CC(O)([C@H]2CCCCN2)C1 | 0.0372 µM (active) |
| C[C@@H](N)c1ccc(C(=O)Nc2ccnc3[nH]ccc23)cc1 | 20.9 µM (active) |
| CC1CCN(c2cc(N3CCN(C)CC3)ccc2NC(=O)c2cc(C#N)c[nH]2)CC1 | inactive |
| CC[C@H](C)C(=O)O[C@H]1C[C@H](O)C=C2C=C[C@H](C)[C@H](CC[C@@H](O)C[C@@H](O)CC(=O)O)[C@H]21 | inactive |
| CN[C@@H]1CN(c2ccc3c(=O)c(C(=O)O)cn(-c4nccs4)c3n2)C[C@@H]1OC | 14.4 µM (active) |
| CO[C@H]1/C=C\O[C@@]2(C)Oc3c(C)c(O)c4c(O)c(c(C=NN5CCN(C6CCCC6)CC5)c(O)c4c3C2=O)NC(=O)C(C)=CC=C[C@H](C)[C@H](O)[C@@H](C)[C@@H](O)[C@@H](C)[C@H](OC(C)=O)[C@H]1C | 0.118 µM (active) |
| C[C@@]1(c2cc(-c3cncnc3)c(F)cc2F)CCSC(N)=N1 | 3.32 µM (active) |
| COc1c(C)cnc(Cn2cnc3c(Cl)nc(N)nc32)c1C | 0.105 µM (active) |
| C=C[C@@H]1CN2CCC1C[C@@H]2C(O)c1ccnc2ccc(OC)cc12 (stereo not given in full) | inactive |
| COc1ccc(-c2cc3nccn3c(Nc3ncccc3C(N)=O)n2)cc1OC | 0.833 µM (active) |
| OCCn1cc(-c2ccc3c(c2)CCC3=NO)c(-c2ccncc2)n1 | 4.69 µM (active) |
| CC[C@H]1OC(=O)[C@H](C)[C@@H](O[C@H]2C[C@@](C)(OC)[C@@H](O)[C@H](C)O2)[C@H](C)[C@@H](O[C@@H]2O[C@H](C)C[C@H](N(C)C)[C@H]2O)[C@](C)(O)C[C@H](C)C(=NOCOCCOC)[C@H](C)[C@@H](O)[C@]1(C)O | inactive |
| Nc1nc(Cl)nc2c1ncn2[C@@H]1O[C@H](CO)[C@@H](O)[C@H]1F | 0.0148 µM (active) |
| Cc1cc(-c2ncc(CC(=O)Nc3ccc(-c4cnccn4)cn3)cc2C)ccn1 | 14.8 µM (active) |
| O=C1NC(=O)C(c2cnc3ccccn23)=C1c1cn2c3c(cccc13)CN(C(=O)N1CCOCC1)CC2 | 0.001 µM (active) |
| Nc1ncnc2c1c(-c1cccc(OCc3ccccc3)c1)cn2C1CC(CN2CCC2)C1 (stereo not given) | 16.6 µM (active) |

| Compound | Potency |
| --- | --- |
| O=C(Nc1ccccc1)Nc1ccc(-c2ccc(C(=O)[C@H]3CCC[C@H]3C(=O)O)cc2)cc1 | inactive |
| CCCCC[C@H](O)C=C[C@H]1[C@H](O)CC(=O)[C@H]1CC=CCCCC(=O)O | 5.9 µM (active) |
| CCNC(=O)[C@H]1O[C@@H](n2cnc3c(N)nc(NCCc4ccc(CCC(=O)O)cc4)nc32)[C@H](O)[C@H]1O | 0.0469 µM (active) |
| CC(C)CNc1ccnc(NCc2csc(-c3ccccc3)n2)n1 | 9.35 µM (active) |
| CN1CCN(c2cccc(Nc3nc4c(-c5ccc(S(C)(=O)=O)cc5)cccn4n3)c2)CC1 | 2.35 µM (active) |
| CCN1C[C@H](C)n2c(c(O)c3c(=O)n(Cc4ccc(F)c(Cl)c4)nc(C(=O)NC)c32)C1=O | inactive |
| CN(C)c1ccccc1CN1CCCN(Cc2ccccc2N(C)C)C1c1ccncc1 | 3.32 µM (active) |
| C=CCc1cccc(C=NNC(=O)CN2CCN(Cc3ccccc3)CC2)c1O | 20.9 µM (active) |
| Fc1ccc(CNc2ncnc3ccc(F)cc23)cc1 | 8.33 µM (active) |
| CC1(C)C(N(O)C(=O)Nc2ccc(Cl)cc2)N(c2ccc(Cl)cc2)C(=O)N1CC(=O)NN=CC=Cc1ccc([N+](=O)[O-])o1 (stereo not given) | 11.8 µM (active) |
| O=C(O)c1ccc(O)c2ncc(N3CCOCC3)cc12 | inactive |
| COC(=O)N1CCN(Cc2cccc(NC(=O)Nc3ccc(C)nc3)c2F)CC1 | inactive |
| CCC(=O)NCC[C@@H]1CCc2ccc3c(c21)CCO3 | 13.2 µM (active) |
| OC[C@H]1O[C@@H](Oc2ccc(O)cc2)[C@H](O)[C@@H](O)[C@H]1O | inactive |
| O=C(O)CCNc1cc(N2CCc3ccccc3CC2)nc(-c2ccccn2)n1 | inactive |
| Cc1cc(C(C)Nc2ccccc2)c2nc(N3CCOCC3)cc(=O)n2c1 (stereo not given) | 1.48 µM (active) |
| N#Cc1c(N(CC(=O)O)CC(=O)O)sc(C(=O)O)c1CC(=O)O | inactive |
| CCNC(=O)c1noc(-c2cc(C(C)C)c(O)cc2O)c1-c1ccc(CN2CCOCC2)cc1 | 0.0833 µM (active) |
| CN(C)CCOc1cc(-c2cn[nH]c2)ccc1NC(=O)C1COc2ccccc2O1 (stereo not given) | inactive |
| Cc1nc(NC(=O)N2CCC[C@@H]2C(N)=O)sc1-c1csc(C(C)(C)C)n1 | 3.72 µM (active) |
